Results reported in PubChem BioAssay AID2629 (Broad Institute, 2010).
About 1,900 (0.59%) of roughly 320,000 compounds were called active. For the sample, actives were picked, then their nearest neighbours and some compounds at random. Unmarked numbers belong to inactive results. Rule as the data show it: active = inhibition mostly above about 10% (no sharp cut-off); inactive = mostly below about 6.7%.

Each molecule was assayed against Protein LANA1 (Human herpesvirus 8 type P (isolate GK18)) (UniProt Q9QR71) (assay: blockers of LANA interaction with H2A/H2B – biochemical, FP readout, HTS, primary screen (AID 2629)). Details: cell-free LANA-H2A/H2B peptide, fluorescence polarization, stronger effect = higher value, concentration not given here.
Sequence of Protein LANA1 (Human herpesvirus 8 type P (isolate GK18)) (Q9QR71 whole entry, looked up): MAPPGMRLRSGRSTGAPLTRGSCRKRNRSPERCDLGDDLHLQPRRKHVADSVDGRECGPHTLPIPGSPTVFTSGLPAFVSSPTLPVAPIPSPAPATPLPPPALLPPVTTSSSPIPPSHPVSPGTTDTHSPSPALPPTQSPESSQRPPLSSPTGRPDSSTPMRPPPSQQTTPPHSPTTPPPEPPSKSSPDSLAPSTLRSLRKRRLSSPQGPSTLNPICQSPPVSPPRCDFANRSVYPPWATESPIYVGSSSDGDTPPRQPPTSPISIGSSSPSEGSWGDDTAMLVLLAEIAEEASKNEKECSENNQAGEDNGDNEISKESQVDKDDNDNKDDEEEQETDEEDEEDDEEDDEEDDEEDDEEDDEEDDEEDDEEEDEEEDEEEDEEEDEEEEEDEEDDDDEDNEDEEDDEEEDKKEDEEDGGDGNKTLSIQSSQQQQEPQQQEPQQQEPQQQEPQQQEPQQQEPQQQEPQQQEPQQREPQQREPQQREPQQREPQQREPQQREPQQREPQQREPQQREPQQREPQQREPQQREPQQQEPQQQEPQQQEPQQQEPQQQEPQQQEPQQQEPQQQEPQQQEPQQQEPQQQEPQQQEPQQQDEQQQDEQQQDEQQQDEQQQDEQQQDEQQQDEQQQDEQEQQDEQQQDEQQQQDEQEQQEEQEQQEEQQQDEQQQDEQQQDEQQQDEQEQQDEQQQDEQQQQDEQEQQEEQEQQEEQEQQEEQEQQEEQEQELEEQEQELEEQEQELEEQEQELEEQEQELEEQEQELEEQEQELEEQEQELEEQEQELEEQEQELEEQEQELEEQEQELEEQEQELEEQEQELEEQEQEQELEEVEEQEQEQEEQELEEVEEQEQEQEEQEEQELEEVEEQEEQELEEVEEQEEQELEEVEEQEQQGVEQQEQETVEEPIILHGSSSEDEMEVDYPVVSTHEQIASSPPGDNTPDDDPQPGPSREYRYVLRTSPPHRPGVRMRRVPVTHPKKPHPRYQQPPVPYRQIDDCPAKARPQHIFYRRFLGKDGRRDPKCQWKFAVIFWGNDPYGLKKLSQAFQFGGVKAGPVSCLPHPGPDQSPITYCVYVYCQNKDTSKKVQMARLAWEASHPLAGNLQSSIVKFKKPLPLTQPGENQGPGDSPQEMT

| SMILES | inhibition |
| --- | --- |
| CCSC1=NCCN1C(=O)c1ccc(S(=O)(=O)N(CC)CC)cc1 | 10.9% |
| CC(C)C(=O)Nc1ccc2c3c(cccc13)CC2 | 22.9% (active) |
| CC1Cc2cc(/C(O)=C3\C(=O)C(=O)N(CCN4CCOCC4)C3c3ccccc3F)ccc2O1 (stereo not drawn) | -0.116% |
| Cn1c(C(=O)OC(C(=O)NC2CCCCC2)c2ccccn2)cc2sccc21 (stereo not drawn) | -2.12% |
| C=CCN(c1ccc(Cl)cc1)S(=O)(=O)c1cccc(C(=O)OCC(=O)N(C)C)c1 | -2.64% |
| O=C(CN1C(=O)CCC1=O)Nc1ccc(S(=O)(=O)N2CCOCC2)cc1 | 1.75% |
| CC(=O)c1nnn(-c2ccc(Cl)cc2C#N)c1C | 10.1% (active) |
| c1ccc2cc(CCCc3cc4ccccc4cn3)ncc2c1 | 2.17% |
| CCOC(=O)c1c(C)nc2c(c1C)c(=O)oc1ccccc12 | 1.54% |
| COc1ccc(C(=O)NC(C)Cn2nc(C)cc2C)cc1OC1CCN(C(C)=O)CC1 (stereo not drawn) | 16.1% (active) |
| Cc1noc(C)c1S(=O)(=O)N(C)C[C@H]1Oc2ccc(NC(=O)C3CC3)cc2C(=O)N([C@H](C)CO)C[C@@H]1C | 3.05% |
| N#CC1=C(SCc2ccc(C#N)cc2)N=C(N)C(c2nc(-c3ccccc3)cs2)C12CCCCC2 (stereo not drawn) | 5.1% |
| O=C(O)Cc1ccc(NCc2ccccc2Cl)cc1 | 4.61% |
| O=C(C1=C(O)C(=O)N(Cc2ccccc2)C1c1cccnc1)c1ccco1 (stereo not drawn) | 10.9% (active) |
| CCn1c(SCC(=O)NC2CCCC2)nnc1-c1ccoc1C | -2.52% |
| COc1ccc(OC)c(C(=O)c2coc3ccc(O)c(CN4CCOCC4)c23)c1 | -2.58% |
| COc1cccc(CN2CCN(Cc3ccc4cccc(F)c4n3)CC2CCO)c1 (stereo not drawn) | -3.14% |
| COc1ccc(OC)c(NC(=O)N[C@H](Cc2ccccc2)C(=O)NN)c1 | 1.67% |
| C[N+](C)(CCCCCC[N+](C)(C)CCCN1C(=O)c2cccc3cccc(c23)C1=O)CCCN1C(=O)c2cccc3cccc(c23)C1=O | 0.475% |
| CNc1nccc(-c2ccc(Cl)cc2)c1C#N | -1.28% |
| COc1ccc(F)cc1C(=O)C1CCCN(C(=O)CCc2ccccn2)C1 (stereo not drawn) | -0.521% |
| CCOC(=O)C1(O)CC(C)=NN1C(=O)c1cccc(Br)c1 (stereo not drawn) | 1.92% |
| O=C(NCCN1CCOCC1)c1cc(-c2cccs2)nc2ccccc12 | 14% |
| O=C(CSc1nc2ccccc2c(=O)n1-c1ccc(F)cc1)NC1CC1 | 0.0498% |

| SMILES | inhibition |
| --- | --- |
| CCc1c(C)nc2ncnn2c1N1CCC(C(=O)NCc2ccc3c(c2)OCO3)CC1 | 0.84% |
| Cc1cccc(NS(=O)(=O)c2ccc(C)c(C(=O)NCC(c3ccccc3)N(C)C)c2)c1 (stereo not drawn) | 70.5% (active) |
| O=C(C1CCN(S(=O)(=O)Cc2ccccc2)CC1)N1CCCc2ccccc21 | 1.2% |
| COc1cc(C(=O)Nc2ncccc2C)ccc1OCC(=O)N1CCOCC1 | -0.868% |
| Nc1ccn(CC(=O)N2CCN(c3ccccn3)CC2)c(=O)n1 | 0.94% |
| Cc1ccc(C2NC(C(=O)O)CS2)cc1 (stereo not drawn) | 1.22% |
| O=C(NC1CCCCC1)C1CC(=O)N(CCc2ccccc2)C1 (stereo not drawn) | -0.144% |
| CCCN(CCC)CC(O)COc1ccccc1C(=O)Nc1ccccc1 (stereo not drawn) | -2.37% |
| CCCCSCCCNC(=O)C1CCC(CNS(=O)(=O)c2ccc(NC(C)=O)cc2)CC1 (stereo not drawn) | -3.44% |
| Cc1cccc(C(=O)NCC(=O)OCC(=O)N(C)CC(=O)Nc2ccccc2Cl)c1 | -3.61% |
| CC(=O)Nc1ccc(S(=O)(=O)NNC(=O)CCc2ccccc2)cc1 | -3.72% |
| COc1ccc(C(=O)NC2CC2)cc1OC1CCN(C/C=C/c2ccccc2)CC1 | 5.63% |
| O=C(Nc1ccncc1)c1ccc(Cl)c([N+](=O)[O-])c1 | -1.98% |
| CC(C)C(=O)Nc1ccc2c(c1)oc1ccccc12 | 0.3% |
| Cc1nc(C)c2c(c1C(F)(F)F)-c1ccccc1C2(F)F | 11.7% (active) |
| O=C(Cc1ccc(-c2ccccc2)cc1)NC(c1ccccc1)c1ccccc1 | 3.99% |
| Cc1ccc(NS(=O)(=O)c2ccc(C(C)C)cc2)cc1S(=O)(=O)N1CCOCC1 | -10.5% |
| CCOc1ccc(CCNC(=O)COC(=O)C2CCN(c3ccc(C(F)(F)F)cn3)CC2)cc1OCC | 2.54% |
| Cc1cc(N2C(=O)c3ccc(C(=O)NCc4ccccc4)cc3C2=O)no1 | 0.191% |
| CCCc1cc(=O)[nH]c(SCC(=O)c2c(N)n(CC(C)C)c(=O)n(C)c2=O)n1 | -3.84% |
| CCCC(=O)OCC(=O)Nc1cc(Cl)ccc1[N+](=O)[O-] | 3.99% |
| Cc1noc(C)c1COc1ccccc1C(=O)N(C)CC(=O)Nc1cccc(F)c1 | 0.0499% |
| O=C(Nc1ccc(-c2cscn2)cc1)C1CCCN(Cc2ccc(CO)o2)C1 (stereo not drawn) | 21.8% (active) |
| C[C@H](NC(=O)c1ccccc1Cl)C(=O)OCC(=O)N1CCN(c2ccccc2)CC1 | 41% (active) |

| SMILES | inhibition |
| --- | --- |
| CC1CCN(CCCn2c(SCC(=O)NC3CCCC3)nc3ccccc3c2=O)CC1 | 2.87% |
| Cc1cc(=O)n2nc(N3CCCC(C(=O)N4CCN(C)CC4)C3)sc2n1 (stereo not drawn) | 0.763% |
| CC1Cc2ccccc2N1C(=O)CSc1nnc(-c2ccc(S(=O)(=O)N3CCCC3)cc2)n1C (stereo not drawn) | 14.5% (active) |
| CC[N+](C)(CC)CCC[n+]1c(-c2ccccc2)c2cc(N)ccc2c2ccc(N)cc21 | 37% (active) |
| COc1ccccc1NC(=O)C1CCCN1S(=O)(=O)c1ccc(Cl)cc1 (stereo not drawn) | -0.219% |
| Brc1ccc(C2=CC(c3ccco3)n3ncnc3N2)cc1 (stereo not drawn) | 35% (active) |
| CN(C)C(=O)c1nc2ccc(Cl)cn2c1CNCc1cccc(OC(F)(F)F)c1 | 1.63% |
| Cc1cc(C)cc(C(=O)NC(CC(N)=O)c2ccc(N3CCC(N4CCCCC4)CC3)c([N+](=O)[O-])c2)c1 (stereo not drawn) | -1.95% |
| COc1ccc(CCNC(=O)C2CCCN(Cc3nc(-c4cccc(Cl)c4)oc3C)C2)cc1OC (stereo not drawn) | 2.76% |
| CCOc1ccc(NC(=O)CN(C)C(=O)c2c(C)noc2C)cc1OCC | -1.42% |
| COc1ccc(C)cc1Nc1nc(C)nc2c1oc1ccccc12 | 3.52% |
| NNC(=O)C1CC(O)CN1S(=O)(=O)c1ccc(Cl)cc1 (stereo not drawn) | 18% (active) |
| Cc1ccc2cc(CCNC(=O)c3ccc4c(c3)OCO4)c(=O)[nH]c2c1 | -1.83% |
| O=C(Cc1ccccc1Cl)N1CCOCC1 | -0.189% |
| Cc1ccc(CCN2CC(C(=O)NCCc3ccccc3)CC2=O)cc1 (stereo not drawn) | 18.8% |
| CC(C)NC(=O)Nc1cccc2c1O[C@@H](CN(C)S(=O)(=O)c1ccc(F)cc1)[C@@H](C)CN([C@H](C)CO)C2=O | -0.984% |
| COc1cc(NC(=O)c2[nH]cnc2C(N)=O)cc(C(=O)Nc2cccc(C(F)(F)F)c2)c1 | -1.33% |
| C=CC[C@@H](CC(=O)N[C@H](CO)Cc1ccccc1)C(=O)N[C@@H](COC(=O)[C@@H](CC=C)Cc1ccc(F)cc1)Cc1c[nH]c2ccccc12 | -2.42% |
| Cc1nc(SC(C)C)[nH]c(=O)c1Cc1ccccc1 | 1.02% |
| Cc1onc(-c2ccccc2Cl)c1C(=O)OCC(=O)c1ccccc1 | 4.43% |
| Cc1ccc(CN(C(=O)c2sc3ccccc3c2Cl)C2CCS(=O)(=O)C2)cc1 (stereo not drawn) | 2.69% |
| O=C(NCC12CC3CC(C1)CC(CNC(=O)N1CCCC1)(C3)C2)N1CCCC1 | -3.32% |
| CC1=NN(C(=O)c2ccccc2Br)C(O)(c2cccnc2)C1 (stereo not drawn) | -0.482% |
| COc1ccc(C(=O)NC2CC2)cc1OC1CCN(Cc2ccc(SC)cc2)CC1 | 12.2% (active) |

| SMILES | inhibition |
| --- | --- |
| CN(C)S(=O)(=O)c1ccc(NC(=O)COC(=O)c2n[nH]c3ccccc23)cc1 | 15.3% (active) |
| CC1(C(=O)O)CCC(C(=O)Nc2ccc(Cl)c(Cl)c2)C1(C)C (stereo not drawn) | -7.06% |
| CCOc1ccc(CCNC(=O)Nc2ccccc2)cc1OCC | -1.38% |
| CCOC(=O)C(NS(=O)(=O)c1ccc(C)cc1)(C(F)(F)F)P(=O)(OCC(C)C)OCC(C)C (stereo not drawn) | -0.856% |
| O=C(Nc1c(C(=O)N2CCCCC2)cnn1-c1ccccc1)c1ccco1 | 0.114% |
| COC(=O)[C@H](C)[C@H]1C[C@]1(C)[C@H](NC(=O)OCc1ccccc1)c1ccccc1 | -3.43% |
| O=C(NCc1cccs1)C1CCN(S(=O)(=O)c2ccc3c(c2)OCCO3)CC1 | -3.5% |
| COc1ccc2oc(=N)c(C(=O)Nc3ccc(Br)cc3)cc2c1 | 1.77% |
| O=C(Nc1ccccc1F)c1ccc2c(c1)OCO2 | -1.38% |
| Cc1ccc(N/C(N)=N/c2nc(C(F)(F)F)cc(C(F)(F)F)n2)cc1 | 1.07% |
| COc1ccc(C(=O)NC(=S)N2CCCCC2c2cccnc2)cc1OC (stereo not drawn) | -0.0544% |
| O=C(c1ccc2c(c1)OCO2)N1CCN(C(=O)c2ccco2)CC1 | -0.585% |
| COc1ccc(NC(=O)CN(C)C(=O)c2cc(C3CC3)nn2-c2ccccc2)cc1 | -290% |
| O=C1C=C(c2ccnc3cc(Cl)ccc23)C[C@@H](c2ccc3c(c2)OCO3)C1 | 0.0706% |
| CCOC(=O)c1nc(C)n(-c2ccc(Cl)cc2Cl)n1 | -1.22% |
| COc1ccc(N2C(=O)c3cccc4cccc(c34)C2=O)nn1 | -111% |
| Cc1cc2nc3c(=O)n(Cc4ccccc4)c(=O)[nH]c3nc2cc1N | 27.2% (active) |
| CCOc1cc(C(=O)OCC(=O)Nc2cccc(C)c2)ccc1OCC(=O)N1CCOCC1 | 25.3% (active) |
| CC(=O)COc1ccc2c(-c3ccccc3)cc(=O)oc2c1 | 4.47% |
| CCS(=O)(=O)n1nc(-c2ccccc2)nc1SCc1ccccc1 | 0.944% |
| O=S(=O)(Nc1cc(Cl)ccc1N1CCOCC1)c1ccccc1Cl | 16.7% (active) |
